Results filed as inconclusive are left out. Calls of active or inactive are those of the source. The call rests on the fitted dose curve; in most records, active means well fitted curve in the direction sought with a large enough effect; inconclusive means small, poorly fitted or top-dose-only effect, or another doubt; inactive means no such curve, though single readings can be large; an effect the other way counts as inactive or inconclusive.
Tests used:
[1] = Quantitative High-Throughput drug screen in 47 multiple myeloma cell lines against the NCATS MIPE library collection: KHM11_PLB cell viability assay (AID 1918962); further: nearly all actives have a fitted effect of over 35% in size
Outline: (§1)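 Relative luminescence from CellTiter-Glo served as the viability signal, referenced to DMSO-treated (100%) and cell-free medium (0%) controls. Treatment lasted 48 hours at 37C with 500 cells per well.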

[2] = Quantitative High-Throughput drug screen in 47 multiple myeloma cell lines against the NCATS MIPE library collection: JIM3_ECACC cell viability assay (AID 1918963; further: nearly all actives have a fitted effect of over 35% in size)
Outline: as §1

[3] = Quantitative High-Throughput drug screen in 47 multiple myeloma cell lines against the NCATS MIPE library collection: JIM1_ECACC cell viability assay (AID 1918964)
Outline: (§2)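 Primary qHTS used for cherry-picking: cells at 500/well, library compounds for 48 h (37C, 5% CO2), luminescent ATP assay.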

[4] = Quantitative High-Throughput drug screen in 47 multiple myeloma cell lines against the NCATS MIPE library collection: JJN3_DSMZ cell viability assay (AID 1918966; further: nearly all actives have a fitted effect of over 50% in size)
Outline: as §2

[5] = Quantitative High-Throughput drug screen in 47 multiple myeloma cell lines against the NCATS MIPE library collection: H1112_PLB cell viability assay (AID 1918967; further: nearly all actives have a fitted effect of over 30% in size)
Outline: as §2

[6] = Quantitative High-Throughput drug screen in 47 multiple myeloma cell lines against the NCATS MIPE library collection: Karpas25_ECACC cell viability assay (AID 1918968; further: nearly all actives have a fitted effect of over 35% in size)
Outline: as §2

[7] = Quantitative High-Throughput drug screen in 47 multiple myeloma cell lines against the NCATS MIPE library collection: KMS27_JCRB cell viability assay (AID 1918970); conditions: KMS27 myeloma cells, CellTiter-Glo ATP viability, 48 h; viability (% of DMSO): at 45.8 µM (top of the series); further: nearly all actives have a fitted effect of over 30% in size
Outline: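 CellTiter-Glo luminescence after 48 h drug exposure at 37 °C; 500 cells/well, 1536-well format, pin-tool compound addition; DMSO = 100%, media-only = 0% viability.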

[8] = Quantitative High-Throughput drug screen in 47 multiple myeloma cell lines against the NCATS MIPE library collection: KMS12BM_JCRB cell viability assay (AID 1918971); further: nearly all actives have a fitted effect of over 35% in size
Outline: (§3)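 Approved and investigational drugs from MIPE 4.0 were added by pin tool to 500 cells per well. After 48 hours at 37C, ATP-based CellTiter-Glo luminescence indicated remaining viability.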

[9] = Quantitative High-Throughput drug screen in 47 multiple myeloma cell lines against the NCATS MIPE library collection: KMS12PE_JCRB cell viability assay (AID 1918972); further: nearly all actives have a fitted effect of over 30% in size
Outline: as §1

[10] = Quantitative High-Throughput drug screen in 47 multiple myeloma cell lines against the NCATS MIPE library collection: MOLP8_DSMZ cell viability assay (AID 1918977); further: nearly all actives have a fitted effect of over 45% in size
Outline: (§4)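 Readout: median RLU from CellTiter-Glo after 5 min at room temperature. Preceding step was 48 h drug treatment of 500 cells/well at 37 °C, 5% CO2, with DMSO-only and media-only control wells.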

[11] = Quantitative High-Throughput drug screen in 47 multiple myeloma cell lines against the NCATS MIPE library collection: NCIH929_DSMZ cell viability assay (AID 1918978); further: nearly all actives have a fitted effect of over 35% in size
Outline: as §4

[12] = Quantitative High-Throughput drug screen in 47 multiple myeloma cell lines against the NCATS MIPE library collection: OCIMY1_PLB cell viability assay (AID 1918979); further: nearly all actives have a fitted effect of over 35% in size
Outline: as §4

[13] = Quantitative High-Throughput drug screen in 47 multiple myeloma cell lines against the NCATS MIPE library collection: MM1S_ATCC cell viability assay (AID 1918980); further: nearly all actives have a fitted effect of over 45% in size
Outline: as §4

[14] = Quantitative High-Throughput drug screen in 47 multiple myeloma cell lines against the NCATS MIPE library collection: MM1R_ATCC cell viability assay (AID 1918981); further: nearly all actives have a fitted effect of over 35% in size
Outline: as §4

[15] = Quantitative High-Throughput drug screen in 47 multiple myeloma cell lines against the NCATS MIPE library collection: LP1_DSMZ cell viability assay (AID 1918982); further: nearly all actives have a fitted effect of over 35% in size
Outline: as §4

[16] = Quantitative High-Throughput drug screen in 47 multiple myeloma cell lines against the NCATS MIPE library collection: INA6_PLB cell viability assay (AID 1918965; further: nearly all actives have a fitted effect of over 55% in size)
Outline: as §1

[17] = Quantitative High-Throughput drug screen in 47 multiple myeloma cell lines against the NCATS MIPE library collection: KMS20_JCRB cell viability assay (AID 1918973); further: nearly all actives have a fitted effect of over 45% in size
Outline: as §2

[18] = Quantitative High-Throughput drug screen in 47 multiple myeloma cell lines against the NCATS MIPE library collection: KMS26_JCRB cell viability assay (AID 1918975); further: nearly all actives have a fitted effect of over 45% in size
Outline: as §3

[19] = Quantitative High-Throughput drug screen in 47 multiple myeloma cell lines against the NCATS MIPE library collection: MMM1_PLB cell viability assay (AID 1918976); further: nearly all actives have a fitted effect of over 35% in size
Outline: as §4

Measured: Potency
Potency means the concentration at half of the fitted maximal effect.

C[C@@H]1CC[C@@]2(OC1)OC1CC3C4CC=C5CC(O)CCC5(C)C4CCC3(C)C1[C@@H]2C (stereo partly specified)
inactive: [1] | [2] | [3] | [4] | [5] | [6] | [7] | [8] | [9] | [10] | [11] | [12] | [13] | [14] | [15]

CC(=O)N1CCN(c2ccc(OCc3nn(C)c(C)c3-c3cccc4c(CCCOc5cccc6ccccc56)c(C(=O)O)n(Cc5cccnc5)c34)cc2)CC1
active: [1] 2350 nM | [2] 3320 nM | [3] 469 nM | [16] 33.2 nM | [5] 132 nM | [6] 83.3 nM | [7] 74.3 nM | [9] 469 nM | [17] 52.6 nM | [18] 3720 nM | [10] 16600 nM | [13] 37.2 nM

N#Cc1cc(NC(=O)Nc2nnc(-c3ccncc3)s2)ccc1-c1cn[nH]c1
active: [19] 3320 nM | [13] 5260 nM
inactive: [1] | [2] | [3] | [16] | [5] | [6] | [7] | [18] | [11] | [12] | [14] | [15]

CC(C)NC[C@@H](C(=O)N1CCN(c2ncnc3c2[C@H](C)C[C@H]3O)CC1)c1ccc(Cl)cc1
active: [1] 14800 nM | [2] 1660 nM | [16] 4180 nM | [4] 6620 nM | [5] 3720 nM | [6] 469 nM | [7] 1870 nM | [8] 6620 nM | [9] 469 nM | [17] 743 nM | [18] 1320 nM | [19] 26.4 nM | [10] 296 nM | [11] 105 nM | [12] 16600 nM | [13] 46.9 nM | [14] 105 nM

CC(C)N1[N]C(=C2C=c3cc(O)ccc3=N2)c2c(N)ncnc21
active: [1] 83.3 nM | [2] 264 nM | [16] 1180 nM | [4] 209 nM | [5] 4180 nM | [6] 235 nM | [7] 209 nM | [8] 166 nM | [9] 2350 nM | [17] 743 nM | [18] 1180 nM | [19] 83.3 nM | [10] 83.3 nM | [11] 59 nM | [13] 469 nM | [14] 418 nM | [15] 2.6 nM

NC(=O)c1cccc(-c2cccc(OC(=O)NC3CCCCC3)c2)c1
inactive: [1] | [2] | [3] | [4] | [5] | [8] | [9] | [17] | [10] | [11] | [12] | [13] | [15]

CC(C)(O)[C@H]1CC[C@@](C)([C@H]2[C@@H](O)C[C@@]3(C)[C@@H]4C[C@H](O[C@@H]5O[C@H](CO)[C@@H](O)[C@H](O)[C@@H]5O)[C@H]5C(C)(C)[C@@H](O[C@@H]6OC[C@@H](O)[C@H](O)[C@@H]6O)CC[C@@]56C[C@@]46CC[C@]23C)O1
active: [4] 418 nM
inactive: [1] | [2] | [3] | [16] | [5] | [6] | [17] | [18] | [10] | [11] | [12] | [14] | [15]

CCCCCCCCCCCC(CC1OC(=O)C1CCCCCC)OC(=O)C(CC(C)C)NC=O (stereo unspecified)
active: [16] 332 nM | [4] 23500 nM | [8] 20900 nM | [17] 4.2 nM | [19] 20900 nM
inactive: [1] | [2] | [3] | [5] | [6] | [12] | [13]

CON=C(C(=O)N[C@@H]1C(=O)N2C(C(=O)O)=C(Cn3ccc(=N)n3CCO)CS[C@H]12)c1csc(N)n1
inactive: [1] | [2] | [3] | [16] | [5] | [7] | [8] | [9] | [18] | [10] | [11] | [13] | [14] | [15]

COc1cccc2c1C(=O)c1c(O)c3c(c(O)c1C2=O)C[C@@](O)(C(=O)CO)C[C@@H]3O[C@H]1C[C@H](N)[C@@H](O)[C@H](C)O1
active: [1] 743 nM | [2] 935 nM | [16] 166 nM | [4] 662 nM | [5] 590 nM | [6] 418 nM | [7] 935 nM | [8] 469 nM | [9] 2350 nM | [17] 166 nM | [18] 1480 nM | [19] 469 nM | [10] 372 nM | [11] 235 nM | [12] 1660 nM | [13] 66.2 nM | [14] 118 nM | [15] 1870 nM

Reference: PubChem BioAssay (NCATS)
